Source: PubChem BioAssay (Tox21)
Values joined by “and” are separate entries in the source; they are usually repeats but may differ in a detail not shown here. Equal values may be shown once. Records with an inconclusive call do not appear. The source holds several records for some structures; these can differ, active in one and inactive in another. Active and inactive are the calls of the source. The call rests on the fitted dose curve; in most records, active means well fitted curve in the direction sought with a large enough effect in the repeat runs; inconclusive means weak or mixed curves; inactive means no such curve, though single readings can be large; an effect the other way counts as inactive or inconclusive.

Legend:
[1] = qHTS RealTime-Glo MT Cell Viability Assay in HEK293 cells - 0 hour (AID 1224880); further: nearly all actives have a fitted effect of over 45% in size; further: potency means the concentration at half of the fitted maximal effect; on activity change, negative = cytotoxicity: top concentration of the series differs between compounds
Summary of the method: (§1)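 Kinetic, non-lysing viability readout. Seed HEK293 (600/well) with reagent, incubate 5 h at 37 C/5% CO2, pin 23 nL compound in DMSO, incubate at 37 C, read luminescence at 0, 8, 16, 24, 32, 40 h.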

[2] = A CellTox Green Cytotoxicity Assay to monitor cytotoxicity in HEK293 cells - 32 hour (AID 1224881); further: nearly all actives have a fitted effect of over 40% in size; further: potency means the concentration at half of the fitted maximal effect
Summary of the method: (§2)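 Real-time, in one plate: 600 HEK293 cells/well with dead-cell DNA dye, pinned compound after 5 h, 37 C incubation over 40 h; viable cells give no appreciable fluorescence.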

[3] = A CellTox Green Cytotoxicity Assay to monitor cytotoxicity in HepG2 cells - 0 hour (AID 1224882); further: nearly all actives have a fitted effect of over 35% in size; further: potency means the concentration at half of the fitted maximal effect
Summary of the method: (§3)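 Cytotoxicity was tracked as dead-cell DNA fluorescence in HepG2 cells treated with test compounds at 37 C; each time-point value comes from one kinetic series spanning 0, 8, 16, 24, 32 and 40 h.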

[4] = A CellTox Green Cytotoxicity Assay to monitor cytotoxicity in HepG2 cells - 32 hour (AID 1224883); further: nearly all actives have a fitted effect of over 50% in size; further: potency means the concentration at half of the fitted maximal effect
Summary of the method: as §3

[5] = A CellTox Green Cytotoxicity Assay to monitor cytotoxicity in HEK293 cells - 8 hour (AID 1224884); further: nearly all actives have a fitted effect of over 35% in size; further: potency means the concentration at half of the fitted maximal effect
Summary of the method: as §2

[6] = qHTS RealTime-Glo MT Cell Viability Assay in HepG2 cells - 16 hour (AID 1224885); further: nearly all actives have a fitted effect of over 50% in size
Summary of the method: (§4)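 HepG2 cells were seeded at 600 cells/well together with NanoLuc luciferase and a cell-permeant prosubstrate, preincubated 5 h at 37 C/5% CO2, then pin-dosed with compounds in DMSO. Nonlytic luminescence from viable cells was read at each time point.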

[7] = qHTS RealTime-Glo MT Cell Viability Assay in HEK293 cells - 24 hour (AID 1224886); further: top concentration of the series differs between compounds; nearly all actives have a fitted effect of over 50% in size
Summary of the method: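 HEK293 cells were seeded at 600 cells/well together with NanoLuc luciferase and cell-permeant prosubstrate, preincubated 5 h at 37 C/5% CO2, then given compound in DMSO by pintool. Luminescence from viable-cell prosubstrate reduction was read repeatedly over 40 h.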

[8] = qHTS RealTime-Glo MT Cell Viability Assay in HEK293 cells - 8 hour (AID 1224887); further: top concentration of the series differs between compounds; nearly all actives have a fitted effect of over 50% in size
Summary of the method: as §1

[9] = qHTS RealTime-Glo MT Cell Viability Assay in HepG2 cells - 0 hour (AID 1224889); further: nearly all actives have a fitted effect of over 50% in size; further: potency means the concentration at half of the fitted maximal effect
Summary of the method: as §4

[10] = A CellTox Green Cytotoxicity Assay to monitor cytotoxicity in HEK293 cells - 16 hour (AID 1224888); further: nearly all actives have a fitted effect of over 35% in size
Summary of the method: as §2
On the % scale 0 is the no-effect control and ±100 the full control effect.

CCCCNC(=O)NCCCC
inactive: Potency [1] | Potency [2] | Potency [3] | Potency [4] | Potency [5] | Potency [6] | Potency [7] | Potency [8] | Potency [9]

O=C(O)COc1nn(Cc2ccccc2)c2ccccc12
inactive: Potency [1] | Potency [2] | Potency [3] | Potency [4] | Potency [5] | Potency [6] | Potency [8] | Potency [10] | Potency [9]

CCCCCCCCCCCCN(CCCCCCCCCCCC)CCCCCCCCCCCC
inactive: Potency [1] | Potency [2] | Potency [3] | Potency [4] | Potency [5] | Potency [6] | Potency [8] | Potency [10] | Potency [9]

O=c1n(CCO)c(=O)n(CCO)c(=O)n1CCO
inactive: Potency [1] | Potency [6] | Potency [7] | Potency [8] | Potency [9]
inactive and 38.9 µM (active): Potency [2] | Potency [4]
inactive and 43.6 µM (active): Potency [3] | Potency [5]

Cc1[nH]c(=O)c(C#N)cc1-c1ccc2nccn2c1
inactive: Potency [1] | Potency [2] | Potency [3] | Potency [4] | Potency [5] | Potency [6] | Potency [8] | Potency [10] | Potency [9]

O=C(c1ccccc1)C1CCCCC1
inactive: Potency [1] | Potency [3] | Potency [5] | Potency [6] | Potency [8] | Potency [10] | Potency [9]
active: Potency [2] 24.5 µM | Potency [4] 49 µM

N=C(N)c1ccc2cc(OC(=O)c3ccc(N=C(N)N)cc3)ccc2c1
inactive: Potency [1] | Potency [2] | Potency [3] | Potency [4] | Potency [5] | Potency [6] | Potency [7] | Potency [8] | Potency [9]

NS(=O)(=O)c1cc2c(cc1Cl)NC(C1CC3C=CC1C3)NS2(=O)=O (configuration not stated)
inactive: Potency [1] | Potency [2] | Potency [3] | Potency [4] | Potency [5] | Potency [6] | Potency [7] | Potency [10] | Potency [9]

CCC(C)C1CCCCC1=O (configuration not stated)
inactive: Potency [1] | Potency [2] | Potency [3] | Potency [4] | Potency [5] | Potency [6] | Potency [7] | Potency [8] | Potency [9]

C1OCOCO1
inactive: Potency [1] | Potency [2] | Potency [3] | Potency [4] | Potency [5] | Potency [6] | Potency [7] | Potency [8] | Potency [9]

C=COCC1CCC(CO)CC1 (configuration not stated)
inactive: Potency [1] | Potency [2] | Potency [3] | Potency [4] | Potency [5] | Potency [6] | Potency [8] | Potency [10] | Potency [9]

CC(NC(CCc1ccccc1)C(=O)O)C(=O)N1C(=O)N(C)CC1C(=O)O (configuration not stated)
inactive: Potency [1] | Potency [2] | Potency [3] | Potency [4] | Potency [5] | Potency [6] | Potency [7] | Potency [8] | Potency [9]

COc1ccccc1OCC(O)CN1CCN(CC(=O)Nc2c(C)cccc2C)CC1 (configuration not stated)
inactive: Potency [1] | Potency [2] | Potency [3] | Potency [4] | Potency [5] | Potency [6] | Potency [8] | Potency [10] | Potency [9]

CCCCCCCCS(=O)(=O)Cl
inactive: Potency [1] | Potency [2] | Potency [3] | Potency [4] | Potency [5] | Potency [6] | Potency [8] | Potency [10] | Potency [9]

COC(=O)c1c(Cl)c(Cl)c(C(=O)OC)c(Cl)c1Cl
inactive and 43.6 µM (active): Potency [2]
inactive and 138 nM (active): Potency [3]
inactive: Potency [1] | Potency [4] | Potency [5] | Potency [6] | Potency [10] | Potency [9]

CCCN(CCC)CCc1cccc2c1CC(=O)N2
inactive: Potency [1] | Potency [2] | Potency [3] | Potency [4] | Potency [5] | Potency [6] | Potency [8] | Potency [9]

CCCCCCCCCCCCCCCCC
inactive: Potency [1] | Potency [2] | Potency [3] | Potency [4] | Potency [5] | Potency [6] | Potency [7] | Potency [8] | Potency [9]

Cn1c(N)c(N=O)c(=O)n(C)c1=O
inactive: Potency [1] | Potency [2] | Potency [3] | Potency [4] | Potency [5] | Potency [6] | Potency [7] | Potency [8] | Potency [9]

COc1nc(N)nc2c1ncn2[C@@H]1O[C@H](CO)[C@@H](O)[C@@H]1O
inactive: Potency [1] | Potency [2] | Potency [3] | Potency [4] | Potency [5] | Potency [6] | Potency [8] | Potency [9]

CC1(C)C(O)C(C)(C)C1O (configuration not stated)
inactive: Potency [1] | Potency [2] | Potency [3] | Potency [4] | Potency [5] | Potency [7] | Potency [8] | Potency [10] | Potency [9]

CN1C(=O)N(C)C(O)C1O (configuration not stated)
inactive: Potency [1] | Potency [2] | Potency [3] | Potency [4] | Potency [5] | Potency [6] | Potency [7] | Potency [8] | Potency [9]

Cc1cc(O)cc2c1O[C@](C)(CCC[C@H](C)CCC[C@H](C)CCCC(C)C)CC2
inactive: Potency [1] | Potency [2] | Potency [3] | Potency [4] | Potency [5] | Potency [6] | Potency [8] | Potency [10] | Potency [9]

CC(=O)OCC(=O)[C@@]1(O)CC[C@H]2[C@@H]3CCC4=CC(=O)CC[C@]4(C)[C@H]3C(=O)C[C@@]21C
inactive: Potency [2] | Potency [3] | Potency [4] | Potency [5] | Potency [6] | Potency [8]
active: Potency [1] 6.01 µM | Potency [9] 1.07 µM

O=C(CCCN1CCN(c2ccccn2)CC1)c1ccc(F)cc1
inactive: Potency [1] | Potency [2] | Potency [3] | Potency [4] | Potency [5] | Potency [6] | Potency [10] | Potency [9]

CC(C)c1cc2c(cc1S(=O)(=O)O)[C@@]1(C)CCC[C@@](C)(C(=O)O)[C@@H]1CC2
inactive: Potency [1] | Potency [2] | Potency [3] | Potency [4] | Potency [5] | Potency [6] | Potency [7] | Potency [8] | Potency [9]

Cc1c(NC(C)C)c(=O)n(-c2ccccc2)n1C
inactive: Potency [1] | Potency [2] | Potency [3] | Potency [4] | Potency [5] | Potency [6] | Potency [7] | Potency [8] | Potency [9]

C[C@](N)(Cc1ccc(O)cc1)C(=O)O
inactive: activity change, negative = cytotoxicity [1] 0.416% [at 6.97 µM] | cytotoxicity increase [2] 3.03% [at 6.97 µM] | cytotoxicity [3] 0.583% [at 6.97 µM] | cytotoxicity increase [4] -6.04% [at 6.97 µM] | cytotoxicity increase [5] 2.1% [at 6.97 µM] | activity change, negative = cytotoxic [6] -0.0046% [at 6.97 µM] | activity change, negative = cytotoxicity [8] 3.77% [at 6.97 µM] | activity change [10] 4.06% [at 6.97 µM, stronger effect = higher value] | activity change, negative = cytotoxicity [9] -5.13% [at 6.97 µM]

CC(C)(C)c1nnc(NS(=O)(=O)c2ccccc2)s1
inactive: Potency [1] | Potency [2] | Potency [3] | Potency [4] | Potency [5] | Potency [6] | Potency [8] | Potency [9]

CN(C)CCCNCCCN(C)C
inactive: Potency [1] | Potency [2] | Potency [3] | Potency [4] | Potency [5] | Potency [7] | Potency [8] | Potency [9]

CS(=O)(=O)O
inactive: Potency [1] | Potency [2] | Potency [3] | Potency [4] | Potency [6] | Potency [7] | Potency [8] | Potency [10] | Potency [9]

C[C@H](NC(CCc1ccccc1)C(=O)O)C(=O)N1CCC[C@H]1C(=O)O (some centres not stated)
inactive: Potency [1] | Potency [2] | Potency [3] | Potency [4] | Potency [5] | Potency [7] | Potency [8] | Potency [10] | Potency [9]

CCc1cccc2c(CCO)c[nH]c12
inactive: Potency [1] | Potency [2] | Potency [3] | Potency [4] | Potency [5] | Potency [8] | Potency [10] | Potency [9]

O=C(O)CNC(=O)c1ccc([N+](=O)[O-])cc1
inactive: Potency [1] | Potency [2] | Potency [3] | Potency [4] | Potency [6] | Potency [7] | Potency [8] | Potency [10] | Potency [9]

CC(=O)Nc1c(I)cc(I)c(C(=O)O)c1I
inactive: Potency [1] | Potency [2] | Potency [3] | Potency [4] | Potency [5] | Potency [7] | Potency [8] | Potency [10] | Potency [9]

CC1=CC(C)C(C=O)CC1 (configuration not stated)
inactive: Potency [1] | Potency [2] | Potency [3] | Potency [4] | Potency [5] | Potency [7] | Potency [8] | Potency [10] | Potency [9]

COc1cc(C(=O)N2CCCCCCC2)cc(OC)c1OC
inactive: Potency [1] | Potency [2] | Potency [3] | Potency [4] | Potency [5] | Potency [7] | Potency [8] | Potency [10] | Potency [9]

Cc1c(O)cccc1O
inactive: Potency [1] | Potency [2] | Potency [3] | Potency [4] | Potency [5] | Potency [7] | Potency [8] | Potency [9]

CC(=O)c1ccccc1O
inactive: Potency [1] | Potency [2] | Potency [3] | Potency [4] | Potency [6] | Potency [7] | Potency [8] | Potency [10] | Potency [9]

Cn1cc(S(C)=O)c(=O)c2ccc(F)cc21 (configuration not stated)
inactive: Potency [1] | Potency [2] | Potency [3] | Potency [4] | Potency [6] | Potency [7] | Potency [8] | Potency [10] | Potency [9]
